Assay outcomes: PubChem BioAssay, National Center for Advancing Translational Sciences (NCATS)
DT40 TDP1 CPT = DT40-hTDP1 cell growth loss with CPT; 420,000 compounds, 12% hits; chicken DT40 Tdp1-/-;hTDP1 cells + 20 nM CPT, ATP luminescence, 48 h; AID 686979; Potency, µM (top dose mostly 46.2 µM), most hits filed as inhibitors; further: nearly all actives have a fitted effect of over 55% in size
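Cell growth measured by CellTiter-Glo luminescence after a minimum 48 h, 37 C compound exposure with 20 nM CPT in Tdp1-knockout DT40 cells stably expressing hTDP1, seeded 400/well; qHTS titration format.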
LDHA inh = LDHA (human) enzyme inhibition; P00338; AID 1347041; 480,000 compounds, 0.15% hits; activity change, % (values are at about 110 or 230 µM); purified LDHA, NADH/diaphorase-resazurin fluorescence; active compounds read low; in the data active means activity change below about -30%; inconclusive means mostly about -25% to -30%
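Resorufin fluorescence (ex540/em590), read at 0 and 20 min after diaphorase/resazurin addition, reports the NADH left after a 5 min room-temperature reaction of 2 nM human LDH5 with 0.06 mM NADH and 0.2 mM pyruvate.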
VP16 counter = inhibits Gal4-VP16 luciferase reporter, ROR gamma counter-screen | Drosophila S2 Gal4-VP16 UAS-luciferase, luminescence, 20 h | Potency, µM (highest dose often 53.6 µM), most hits filed as inhibitors | 310,000 compounds, 3.5% hits;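 further: Gal4-VP16 expression switched on by copper sulfate through the metallothionein promoter; nearly all actives have a fitted effect of over 50% in size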
RORgamma inh = ROR gamma (mouse) transcription inhibition | Drosophila S2 Gal4-RORgamma UAS-luciferase reporter, 20 h | Potency, µM (top dose mostly 53.6 µM), hits mostly inhibitors | 310,000 compounds, 5.4% hits | AID 2551; further: nearly all actives have a fitted effect of over 60% in size
Target sequence (P51450 whole entry, looked up, the tested form may be a part): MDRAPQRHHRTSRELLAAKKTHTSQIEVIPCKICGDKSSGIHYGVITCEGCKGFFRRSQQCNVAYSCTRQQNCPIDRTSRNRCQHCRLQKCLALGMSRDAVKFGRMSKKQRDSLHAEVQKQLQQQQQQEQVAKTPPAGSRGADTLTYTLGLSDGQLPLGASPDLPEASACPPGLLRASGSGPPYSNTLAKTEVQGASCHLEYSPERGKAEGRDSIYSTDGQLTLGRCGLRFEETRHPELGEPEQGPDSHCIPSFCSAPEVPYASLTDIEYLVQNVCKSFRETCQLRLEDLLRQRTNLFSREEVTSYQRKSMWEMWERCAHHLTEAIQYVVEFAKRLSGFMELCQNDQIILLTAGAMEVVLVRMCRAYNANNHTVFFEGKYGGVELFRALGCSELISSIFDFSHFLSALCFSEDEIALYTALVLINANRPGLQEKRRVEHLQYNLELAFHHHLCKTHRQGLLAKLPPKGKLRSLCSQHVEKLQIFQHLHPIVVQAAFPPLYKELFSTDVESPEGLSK
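Using a luciferase readout, inhibitors were identified by reduced reporter activity in Drosophila cells coexpressing a copper-inducible Gal4–ROR gamma fusion and UAS-driven Photinus luciferase, incubated 20 hr after 700 uM copper sulfate.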
TDP1 cell noCPT = qHTS for Inhibitors of human tyrosyl-DNA phosphodiesterase 1 (TDP1): qHTS in cells in absence of CPT | 420,000 compounds, 15% hits | DT40 Tdp1-/- hTDP1 cells, no CPT, ATP luminescence, 48 h | Potency, µM (titrated, usually from 46.2 µM), hits mostly inhibitors; further: nearly all actives have a fitted effect of over 55% in size
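Growth of hTDP1-complemented DT40 Tdp1-knockout cells is measured by ATP luminescence after at least 48 hr compound exposure at 37 °C, with DMSO substituting for the 20 nM CPT used in the parallel screen.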
IL-1B inflam inh = inhibitors of inflammasome signaling (IL-1 beta secretion); THP-1 LPS/ATP IL-1B secretion, AlphaLISA, 16 h; active compounds read low; activity change, % at 57.5 µM; 360,000 compounds, 4.7% hits; AID 743279; in the data active means activity change below about -50%; inconclusive means mostly about -30% to -49%
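THP-1 cells pretreated 1 hr with compounds (up to 57.5 uM final), then stimulated with LPS (250 ng/mL final) plus ATP (1.25 mM final); secreted IL-1B measured by AlphaLISA after 16 hr, decreased signal indicating inhibition.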
Hits are given with their value; [ ] = another dose, or the depositor's remark. Sampled rows, rich in hits. Any-hit rate of the full collection: about 18%. Unless noted, the call rests on the fitted dose curve; in most records, active means well fitted curve in the direction sought with a large enough effect; inconclusive means small, poorly fitted or top-dose-only effect, or another doubt; inactive means no such curve, though single readings can be large; an effect the other way counts as inactive or inconclusive.

Results for COc1ccc(CNC(=O)C2CCCN2S(=O)(=O)c2ccccc2)cc1 (stereo unspecified) ?
DT40 TDP1 CPT: inconclusive; LDHA inh: inactive; VP16 counter: inactive; RORgamma inh: inactive; TDP1 cell noCPT: inconclusive; IL-1B inflam inh: inactive

How did Cc1cccc(C)c1NC(=O)CNC(=O)Cc1nc(-c2ccccc2)oc1C do in these assays?
LDHA inh: inactive

Results for COc1ccc(OC)c(CNC(=O)CCn2nc(C)c3c(C)n(-c4ccccc4)nc3c2=O)c1 ?
DT40 TDP1 CPT: inactive; LDHA inh: inactive; VP16 counter: inactive; RORgamma inh: inactive; TDP1 cell noCPT: inactive; IL-1B inflam inh: inactive

Results for Cc1cc2oc(=O)cc(-c3ccccc3)c2c(C)c1-c1ccc(N(C)C)cc1 ?
DT40 TDP1 CPT: inconclusive; LDHA inh: inactive; VP16 counter: inactive; RORgamma inh: inactive; TDP1 cell noCPT: inconclusive; IL-1B inflam inh: inactive

Results for Cn1c2ccc(F)cc2c2nnc(SCCN3CCCCC3)nc21 ?
DT40 TDP1 CPT: inconclusive; LDHA inh: inactive; VP16 counter: inactive; RORgamma inh: inactive; TDP1 cell noCPT: 16µM; IL-1B inflam inh: -60

Results for COc1ccc([C@H]2CC(=O)C=C(c3cccc(OC)c3OC)C2)cc1OC ?
DT40 TDP1 CPT: inconclusive; LDHA inh: inactive; TDP1 cell noCPT: 23µM; IL-1B inflam inh: inactive

How did O=S(=O)(c1ccccc1)N1CCC2(CCCN(c3ncccn3)C2)CC1 do in these assays?
DT40 TDP1 CPT: inactive; VP16 counter: inactive; RORgamma inh: inactive; TDP1 cell noCPT: inconclusive

What do the screens show for `CCOc1ccccc1Oc1cn[nH]c1-c1ccc(OCC(=O)NN)cc1O`?
DT40 TDP1 CPT: inactive; LDHA inh: inactive; VP16 counter: inactive; RORgamma inh: inactive; TDP1 cell noCPT: inactive; IL-1B inflam inh: inactive

What do the screens show for `Cc1nc(-c2ccc(F)cc2)sc1CCNC(=O)c1ccco1`?
DT40 TDP1 CPT: inconclusive; LDHA inh: inactive; TDP1 cell noCPT: inconclusive

How did CC(N)c1csc(Nc2cc(Oc3ccccc3)ncn2)n1 (stereo unspecified) do in these assays?
DT40 TDP1 CPT: inconclusive; LDHA inh: inactive; TDP1 cell noCPT: 0.0411µM; IL-1B inflam inh: -64.8

What do the screens show for `Cc1ccc(C(C)C)c(OCCCn2c(=O)oc3ccc(C)cc32)c1`?
DT40 TDP1 CPT: inconclusive; LDHA inh: inactive; TDP1 cell noCPT: 16µM

How did CCN(CC)C(=O)Cn1c(=O)n(CCC(=O)Nc2ccc(F)cc2)c(=O)c2sccc21 do in these assays?
DT40 TDP1 CPT: inactive; LDHA inh: inactive; VP16 counter: inactive; RORgamma inh: inactive; TDP1 cell noCPT: inactive; IL-1B inflam inh: inactive

How did CCOc1ccc(CN2CCC(n3nccc3NC(=O)c3ccccc3OC)CC2)cc1 do in these assays?
DT40 TDP1 CPT: 16µM; LDHA inh: inactive; VP16 counter: inactive; RORgamma inh: inactive; TDP1 cell noCPT: inconclusive; IL-1B inflam inh: inactive

How did CC(=O)c1cccc(NC(=O)CSc2ccc(-c3sc(C)nc3C)nn2)c1 do in these assays?
DT40 TDP1 CPT: 21µM; LDHA inh: inactive; VP16 counter: inactive; RORgamma inh: inactive; TDP1 cell noCPT: 23µM; IL-1B inflam inh: inactive

What do the screens show for `Fc1ccccc1NC(=S)NCCc1c[nH]c2ccccc12`?
LDHA inh: inactive

Results for Cc1cc(C)cc(OCCn2c(CCNC(=O)C3CCCCC3)nc3ccccc32)c1 ?
DT40 TDP1 CPT: inconclusive; LDHA inh: inactive; TDP1 cell noCPT: inconclusive

How did COc1ccc(-c2nc(C)c(CCNC(=O)Cc3ccc(F)cc3)s2)cc1OC do in these assays?
LDHA inh: inactive

How did Fc1ccccc1CCNc1c2c(nc3ncnn13)CCCC2 do in these assays?
DT40 TDP1 CPT: 9.2µM; LDHA inh: inactive; VP16 counter: inactive; RORgamma inh: inactive; TDP1 cell noCPT: 5.2µM; IL-1B inflam inh: inactive

Results for O=C(O)C(c1c[nH]c2cc(Cl)ccc12)N1CCCN(c2ccc(C(F)(F)F)cn2)CC1 (stereo unspecified) ?
LDHA inh: inactive

How did COc1ccc(Nc2nc3ccccc3nc2NS(=O)(=O)c2ccc(C)c(C)c2)c(OC)c1 do in these assays?
LDHA inh: inactive

Results for COc1ccccc1NC(=O)C(C)OC(=O)c1cccnc1 (stereo unspecified) ?
LDHA inh: inactive

How did O=C(N/N=C/C=C/c1ccco1)c1ccncc1 do in these assays?
DT40 TDP1 CPT: inactive; LDHA inh: inactive; VP16 counter: inconclusive; RORgamma inh: 10µM; TDP1 cell noCPT: inactive; IL-1B inflam inh: inactive

Results for O=C1Nc2ccccc2/C1=N\N=C\c1ccc(O)c(O)c1 ?
DT40 TDP1 CPT: inconclusive; LDHA inh: inactive; VP16 counter: inconclusive; RORgamma inh: inactive; TDP1 cell noCPT: inconclusive; IL-1B inflam inh: -71

How did C/C(=N\NC(=O)C(=O)Nc1cccc(Cl)c1C)c1ccncc1 do in these assays?
DT40 TDP1 CPT: 21µM; LDHA inh: inactive; VP16 counter: inactive; RORgamma inh: inactive; TDP1 cell noCPT: 15µM; IL-1B inflam inh: inactive

How did Cc1cccc(OC(C)C(=O)Nc2cc(-c3ccccc3)no2)c1C (stereo unspecified) do in these assays?
LDHA inh: inactive

Results for COc1cccc(-c2cnc3c(NC(C)=O)cc(-c4cccc(C(=O)NCCO)c4)cn23)c1 ?
DT40 TDP1 CPT: 16µM; LDHA inh: inactive; TDP1 cell noCPT: inconclusive; IL-1B inflam inh: inactive

What do the screens show for `COC(=O)c1ccc(-n2nnnc2SCC(=O)Nc2cc(OC)ccc2OC)cc1`?
DT40 TDP1 CPT: inconclusive; LDHA inh: inactive; VP16 counter: inactive; RORgamma inh: inactive[10 µM]; TDP1 cell noCPT: inactive; IL-1B inflam inh: inactive

What do the screens show for `CC(O)(c1ccc(F)c(F)c1)c1nc(-c2csc3ccccc23)cs1` (stereo unspecified)?
DT40 TDP1 CPT: inconclusive; LDHA inh: inactive; TDP1 cell noCPT: inconclusive; IL-1B inflam inh: inactive

Results for COc1ccc(CCn2c(-n3nc(C)cc3C)nc3c2c(=O)[nH]c(=O)n3C)cc1 ?
DT40 TDP1 CPT: 1.8µM; LDHA inh: inactive; TDP1 cell noCPT: 1.6µM; IL-1B inflam inh: inactive

Results for O=C(NC1(c2ccccc2)CCC1)c1cc2ccccc2oc1=O ?
LDHA inh: inactive

Results for Cn1c(=O)c2c(ncn2Cc2c(F)cccc2Cl)n(C)c1=O ?
LDHA inh: inactive

What do the screens show for `Cc1ccc(Cc2c(C3CCCCC3)nc3ccc(Cl)cn23)cc1`?
DT40 TDP1 CPT: inconclusive; LDHA inh: inactive; TDP1 cell noCPT: inconclusive; IL-1B inflam inh: inactive

What do the screens show for `COc1ccc(-c2noc(CN3CCCCC3)n2)cc1OC`?
DT40 TDP1 CPT: inactive; LDHA inh: inactive; VP16 counter: inconclusive; RORgamma inh: inactive; TDP1 cell noCPT: inactive; IL-1B inflam inh: inactive

Results for c1ccc(N(c2ccccc2)c2nc(-n3ccnc3)nc(-n3ccnc3)n2)cc1 ?
DT40 TDP1 CPT: inconclusive; LDHA inh: inactive; VP16 counter: inactive; RORgamma inh: inactive; TDP1 cell noCPT: inconclusive; IL-1B inflam inh: inactive

How did N#CC(C#N)=C1C=CC=CN1/C(=C\c1ccccc1Cl)C(=O)c1ccccc1 do in these assays?
DT40 TDP1 CPT: 0.581µM; LDHA inh: inactive; VP16 counter: 3.16µM; RORgamma inh: 6.31µM; TDP1 cell noCPT: 1.16µM; IL-1B inflam inh: -73.4
